Data reported in PubChem BioAssay (NCI).
Values joined by “and” are separate entries in the source; they are usually repeats but may differ in a detail not shown here. Equal values may be shown once. Compounds without any hit were thinned out: in the full panel of roughly 83,000, 20% have a hit.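 48-hour exposure, single concentration, 96-well plates; percent growth endpoint where 0 means no net growth. Active: below 10.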 A number with no mark means an inactive call. Active and inactive are the calls of the source.

Tested on: MDA-MB-468 breast
Assay: NCI-60 one-dose screen, 48 h (100 = growth as untreated, 0 = no growth, -100 = all killed)
Conditions: 10 µM unless noted

SMILES | growth
CCC(C)C1NC(=O)C(CCNCS(=O)(=O)O)NC(=O)C(NC(=O)C(CCNCS(=O)(=O)O)NC(=O)C(NC(=O)C(CCNCS(=O)(=O)O)NC(=O)CCCCC(C)C)C(C)O)CCNC(=O)C(C(C)O)NC(=O)C(CCNCS(=O)(=O)O)NC(=O)C(CCNCS(=O)(=O)O)NC(=O)C(C(C)CC)NC1=O (stereo not given) | 16%
CN(C)CC(=O)c1ccc2cc(Br)c3ccccc3c2c1 | 72.1%
O=c1[nH][n+](-c2ccc(Br)cc2)no1 | 86.1%
CCOC(=O)NCCc1nc2c([nH]1)c(=O)n(C)c(=O)n2C | 112%
Cc1nc2sc(C(=O)Nc3ccccc3Cl)c(N)c2cc1C(C)O (stereo not given) | 70.1%
COc1ccc(NC(=O)C(=O)c2c[nH]c3ccc(F)cc23)cc1 | 95.3%
N#C/C(=C/c1ccc([N+](=O)[O-])cc1)n1nnc2cc(F)c(F)cc21 | 19.8%
Oc1cc(O)c(Br)cc1Br | 101%
CCCCCCCCCCNC(=O)CI | -40.5% (active)
C=C1C(=O)O[C@H]2[C@H]1CC/C(COC(=O)/C=C/c1c[nH]c3ccccc13)=C\CC[C@@]1(C)O[C@@H]21 | -78.1% (active)
CC(=O)/C(=C/c1ccc(-c2ccccc2)cc1)C(=O)c1ccccc1 | 92.2%
Cn1c(N)c(N=O)c(=O)n(C)c1=O | 122% and 112%
COc1cc2cc(Oc3ccc(NC(=O)Nc4cc(C(F)(F)F)cc(C(F)(F)F)c4)cc3)c(C)nc2cc1OCCN1CCCCC1 | -78.6% (active)
COC(=O)CC1=C(c2ccc([N+](=O)[O-])cc2)CCC1=O | 101%
Cn1c(=O)c2c(nc(Cl)n2CCl)n(C)c1=O | 106%
Cc1ccc2sc3c(c2c1)OC(N)=C(C#N)C3c1cccc(F)c1 (stereo not given) | -14.1% (active)
CCCCC1COc2cccc3c(SCC(=O)N(C)c4cccc(Cl)c4)cc[n+]1c23 (stereo not given) | 104%
O=C(O)c1cccnc1Br | 102%
CCOc1ccccc1/C=N/N1CCCCCC1 | 108%
O=S(=O)(NCCNc1nccc(-c2c(-c3cccc(O)c3)nc3occn23)n1)c1ccc(Br)cc1 | 26.6%
O=C1C2=C(Nc3cc(Cl)ccc3N2)OC1c1c[nH]c2ccc(COc3ccccc3)cc12 (stereo not given) | 48.2%
CNC(=O)c1cncc(Cn2nc(C)c(NC(=O)c3ccc(COc4ccc(C(F)(F)F)cc4C)cc3)c2C)c1 | 10.7%
O=S1(=O)OC(c2ccc(O)c(Cl)c2)(c2ccc(O)c(Cl)c2)c2ccccc21 | 114%
COc1ccc(N(C)c2nc(Cl)nc3cnn(C)c23)cc1 | 26.9%
O=C(/C=C/c1cccc(Br)c1)c1cccc(OCCCCOc2cccc(C(=O)/C=C/c3cccc(Br)c3)c2)c1 | 102%
